# Experimental data from PubChem BioAssay (EPA / NIEHS).
# Results filed as inconclusive are left out. The source made the active and inactive calls. Rule for the calls: active = hit-call score of the fitted dose curve at least 0.9, where 1 is the maximum; inconclusive = response in the unintended direction; inactive = score below 0.9.
# Target: Serine/threonine-protein phosphatase PP1-alpha catalytic subunit (Homo sapiens) (UniProt P62136)
# Assay: NVS_ENZ_hPPP1CA: NovaScreen (NVS) Enzymatic Assay for human Protein Phosphatase 1 Aatalytic subunit Alpha (PPP1CA) (AID 2283200)
# Summary of the method: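 Recombinant enzyme activity read by fluorescence with electrophoretic mobility shift separating substrate from product, 1.33 h after dosing; loss of signal vs DMSO baseline. Primary screen in duplicate at 25 uM; actives retested in concentration-response up to 50 uM.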
# Sequence of Serine/threonine-protein phosphatase PP1-alpha catalytic subunit (Homo sapiens) (P62136 whole entry, looked up): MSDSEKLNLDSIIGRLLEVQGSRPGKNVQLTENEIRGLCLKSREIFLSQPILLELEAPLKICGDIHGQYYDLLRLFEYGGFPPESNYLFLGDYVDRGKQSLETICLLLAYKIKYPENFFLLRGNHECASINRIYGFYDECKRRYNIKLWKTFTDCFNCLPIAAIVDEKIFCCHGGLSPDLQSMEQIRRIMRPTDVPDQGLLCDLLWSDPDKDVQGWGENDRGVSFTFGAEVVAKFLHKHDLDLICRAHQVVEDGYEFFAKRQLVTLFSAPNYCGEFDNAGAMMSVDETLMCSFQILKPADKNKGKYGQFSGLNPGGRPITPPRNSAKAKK
SMILES,AC50,outcome
CCCCSP(=O)(SCCCC)SCCCC,10.4 µM (active),–
CCOP(=O)(OCC)Oc1cc(C)nc(C(C)C)n1,–,inactive
CCOP(=S)(OCC)SCCSCC,–,inactive
CCCCN(CC)c1c([N+](=O)[O-])cc(C(F)(F)F)cc1[N+](=O)[O-],–,inactive

# Target: Tyrosine-protein phosphatase non-receptor type 11 (Homo sapiens) (UniProt Q06124)
# Assay: NVS_ENZ_hPTPN11: NovaScreen (NVS) Enzymatic Assay for human Protein Tyrosine Phosphatase Non-receptor Type 11 (PTPN11) (AID 2283202)
# Summary of the method: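 Recombinant human PTPN11 activity on a fluorescent substrate, with substrate/product separated by electrophoretic mobility shift; read 0.5 h after dosing, loss of signal vs DMSO. Duplicate 25 uM screen, then concentration-response up to 50 uM.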
# Sequence of Tyrosine-protein phosphatase non-receptor type 11 (Homo sapiens) (Q06124 whole entry, looked up): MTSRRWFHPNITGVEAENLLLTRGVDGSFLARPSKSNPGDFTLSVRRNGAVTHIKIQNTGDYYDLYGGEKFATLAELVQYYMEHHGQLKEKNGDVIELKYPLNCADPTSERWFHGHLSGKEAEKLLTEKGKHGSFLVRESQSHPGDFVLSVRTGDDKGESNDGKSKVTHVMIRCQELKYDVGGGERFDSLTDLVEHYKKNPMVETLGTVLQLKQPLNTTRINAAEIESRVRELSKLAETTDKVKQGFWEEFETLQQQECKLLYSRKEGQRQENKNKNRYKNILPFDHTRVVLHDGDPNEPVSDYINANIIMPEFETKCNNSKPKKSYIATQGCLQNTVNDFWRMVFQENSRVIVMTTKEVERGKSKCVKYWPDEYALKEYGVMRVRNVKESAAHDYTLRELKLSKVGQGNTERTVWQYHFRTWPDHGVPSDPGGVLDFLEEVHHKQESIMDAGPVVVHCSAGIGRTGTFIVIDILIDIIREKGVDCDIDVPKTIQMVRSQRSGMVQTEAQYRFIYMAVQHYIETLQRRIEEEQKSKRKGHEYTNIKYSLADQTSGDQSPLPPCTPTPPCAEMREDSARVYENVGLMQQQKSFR
row,SMILES,outcome
1,CNC(=O)Oc1cccc2c1OC(C)(C)O2,inactive
2,C=C(C)[C@H]1Cc2c(ccc3c2O[C@@H]2COc4cc(OC)c(OC)cc4[C@@H]2C3=O)O1,inactive
3,CCC(=NOC/C=C/Cl)C1=C(O)CC(C2CCOCC2)CC1=O (centres undefined),inactive

# Target: Tyrosine-protein phosphatase non-receptor type 14 (Homo sapiens) (UniProt Q15678)
# Assay: NVS_ENZ_hPTPN14: NovaScreen (NVS) Enzymatic Assay for human Protein Tyrosine Phosphatase Non-receptor Type 14 (PTPN14) (AID 2283206)
# Summary of the method: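 Cell-free recombinant human PTPN14 with fluorescent substrate, read 0.5 h after dosing by fluorescence and electrophoretic mobility shift separating substrate from product. Primary screen at 25 uM in duplicate; hits run to 50 uM maximum; loss of signal versus DMSO.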
# Sequence of Tyrosine-protein phosphatase non-receptor type 14 (Homo sapiens) (Q15678 whole entry, looked up): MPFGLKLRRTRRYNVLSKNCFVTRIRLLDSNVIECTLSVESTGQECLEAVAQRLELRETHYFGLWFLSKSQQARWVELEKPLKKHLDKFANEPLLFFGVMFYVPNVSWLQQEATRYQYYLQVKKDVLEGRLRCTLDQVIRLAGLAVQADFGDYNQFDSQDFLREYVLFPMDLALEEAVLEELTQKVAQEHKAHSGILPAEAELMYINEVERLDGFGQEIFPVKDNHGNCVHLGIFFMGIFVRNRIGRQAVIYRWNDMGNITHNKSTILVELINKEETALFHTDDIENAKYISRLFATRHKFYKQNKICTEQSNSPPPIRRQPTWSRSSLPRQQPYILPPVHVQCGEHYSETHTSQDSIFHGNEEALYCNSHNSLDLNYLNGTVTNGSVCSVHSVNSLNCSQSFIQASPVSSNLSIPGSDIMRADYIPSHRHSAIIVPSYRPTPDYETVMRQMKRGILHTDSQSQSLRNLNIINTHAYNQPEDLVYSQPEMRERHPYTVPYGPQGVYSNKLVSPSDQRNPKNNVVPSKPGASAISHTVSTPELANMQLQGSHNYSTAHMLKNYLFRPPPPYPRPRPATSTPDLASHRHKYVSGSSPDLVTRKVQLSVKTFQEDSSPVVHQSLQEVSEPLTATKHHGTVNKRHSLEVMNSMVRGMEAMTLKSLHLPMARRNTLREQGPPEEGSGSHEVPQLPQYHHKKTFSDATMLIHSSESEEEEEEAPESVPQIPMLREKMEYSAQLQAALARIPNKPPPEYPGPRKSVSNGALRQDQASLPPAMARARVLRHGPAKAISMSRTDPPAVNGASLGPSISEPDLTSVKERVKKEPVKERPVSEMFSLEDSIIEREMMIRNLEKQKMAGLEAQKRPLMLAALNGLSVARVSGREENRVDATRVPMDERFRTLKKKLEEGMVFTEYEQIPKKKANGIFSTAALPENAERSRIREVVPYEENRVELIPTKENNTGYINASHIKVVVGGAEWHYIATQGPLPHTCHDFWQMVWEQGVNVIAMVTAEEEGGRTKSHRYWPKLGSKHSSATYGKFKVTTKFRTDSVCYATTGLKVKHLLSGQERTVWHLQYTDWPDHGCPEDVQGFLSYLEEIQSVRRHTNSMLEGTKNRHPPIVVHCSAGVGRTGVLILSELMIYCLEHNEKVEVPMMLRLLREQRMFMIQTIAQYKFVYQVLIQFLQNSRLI
row,SMILES,outcome
1,CNC(=O)Oc1cccc2c1OC(C)(C)O2,inactive
2,N#CSCSC#N,inactive
3,CCCCOC(=O)c1ccccc1C(=O)O,inactive
4,Nc1nc(N)nc(NC2CC2)n1,inactive
5,CC(C)N(C(=O)SCC(Cl)=C(Cl)Cl)C(C)C,inactive
6,CN1COCN(Cc2cnc(Cl)s2)C1=N[N+](=O)[O-],inactive
7,CSC1=N[C@@](C)(c2ccccc2)C(=O)N1Nc1ccccc1,inactive
8,O=c1ccc(=O)[nH][nH]1,inactive
9,CCC(=NOC/C=C/Cl)C1=C(O)CC(C2CCOCC2)CC1=O (centres undefined),inactive

# Target: human Protein Tyrosine Phosphatase Non-receptor Type 4 (PTPN4), PTPN4 (gene 5775) (UniProt P29074)
# Assay: NVS_ENZ_hPTPN4: NovaScreen (NVS) Enzymatic Assay for human Protein Tyrosine Phosphatase Non-receptor Type 4 (PTPN4) (AID 2283208)
# Summary of the method: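 Cell-free assay of PTPN4 expressed in Sf9 cells, using a fluorescent substrate with product separated by mobility shift; read 1.33 h after dosing. Single-point screen at 25 uM, then concentration-response up to 50 uM. Loss of signal relative to DMSO.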
# Sequence of human Protein Tyrosine Phosphatase Non-receptor Type 4 (PTPN4), PTPN4 (gene 5775) (P29074 whole entry, looked up): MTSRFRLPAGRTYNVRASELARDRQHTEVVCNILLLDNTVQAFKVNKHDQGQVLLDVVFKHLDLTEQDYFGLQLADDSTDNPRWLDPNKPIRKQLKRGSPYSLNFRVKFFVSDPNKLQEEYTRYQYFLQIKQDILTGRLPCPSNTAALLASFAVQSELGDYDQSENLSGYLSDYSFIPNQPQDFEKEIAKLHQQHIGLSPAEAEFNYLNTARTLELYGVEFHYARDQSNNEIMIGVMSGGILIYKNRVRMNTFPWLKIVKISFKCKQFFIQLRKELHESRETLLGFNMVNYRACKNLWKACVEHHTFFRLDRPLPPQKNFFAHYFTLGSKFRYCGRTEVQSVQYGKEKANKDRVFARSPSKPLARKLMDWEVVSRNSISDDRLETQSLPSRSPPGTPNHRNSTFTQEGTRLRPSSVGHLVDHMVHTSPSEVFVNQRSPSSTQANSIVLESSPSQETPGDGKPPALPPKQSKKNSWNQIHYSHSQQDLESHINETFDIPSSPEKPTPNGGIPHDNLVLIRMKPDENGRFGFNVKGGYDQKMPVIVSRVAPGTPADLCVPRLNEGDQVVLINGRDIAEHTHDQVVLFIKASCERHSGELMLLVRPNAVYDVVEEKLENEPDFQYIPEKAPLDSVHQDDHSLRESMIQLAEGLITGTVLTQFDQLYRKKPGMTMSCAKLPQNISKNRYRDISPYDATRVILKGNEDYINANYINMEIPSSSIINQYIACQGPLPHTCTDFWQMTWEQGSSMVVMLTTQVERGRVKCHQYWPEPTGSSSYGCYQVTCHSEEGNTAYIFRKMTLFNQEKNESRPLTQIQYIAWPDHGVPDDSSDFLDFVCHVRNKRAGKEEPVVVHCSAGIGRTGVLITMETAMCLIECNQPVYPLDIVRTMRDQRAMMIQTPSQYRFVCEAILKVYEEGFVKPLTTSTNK
row,SMILES,outcome
1,N#CSCSC#N,inactive
2,CCOP(=S)(OCC)OC(Cl)C(Cl)(Cl)Cl (centres undefined),inactive
3,CCCOc1nn(C(=O)NS(=O)(=O)c2ccccc2C(=O)OC)c(=O)n1C,inactive
